Compound activity: PubChem BioAssay, The Scripps Research Institute Molecular Screening Center
MITF primary: blocks human microphthalmia-associated transcription factor. 650,000 tested, 0.91% active. AID 1259374. AlphaScreen MITF homodimerization, bead proximity signal. O75030. inhibition, % at 2.6 µM; in the data active means inhibition above about 50%
FBW7 activator: human FBW7 E3 ligase activation, primary screen. AlphaScreen FBW7–phospho-cyclin E peptide binding, activator screen. normalized activity (activation), % at 26.1 µM. 650,000 tested, 0.13% active. AID 1259310; in the data active means normalized activity above about 1.9%;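 further: purified mutant Fbw7 with reduced substrate affinity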
GPR151 ag: human GPR151 activation; Q8TDV0; PathHunter beta-arrestin GPR151 cells, luminescence; activation, % at 11.2 µM; 650,000 tested, 1% active; AID 1508602; in the data active means activation above about 4.9%
Target sequence (Q8TDV0 whole entry, looked up): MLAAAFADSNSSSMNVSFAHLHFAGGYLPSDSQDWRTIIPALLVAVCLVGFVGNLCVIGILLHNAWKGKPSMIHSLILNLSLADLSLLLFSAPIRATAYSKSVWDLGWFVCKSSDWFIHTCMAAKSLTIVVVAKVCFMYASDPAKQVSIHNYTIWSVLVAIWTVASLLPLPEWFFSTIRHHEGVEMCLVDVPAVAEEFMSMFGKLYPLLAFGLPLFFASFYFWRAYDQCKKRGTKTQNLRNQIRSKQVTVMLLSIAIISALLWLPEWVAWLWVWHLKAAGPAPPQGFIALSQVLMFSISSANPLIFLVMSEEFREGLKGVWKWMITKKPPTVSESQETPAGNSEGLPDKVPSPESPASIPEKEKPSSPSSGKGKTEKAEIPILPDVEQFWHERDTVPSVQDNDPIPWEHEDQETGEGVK
TEAD-YAP inh: TEAD-YAP interaction inhibition; HEK-TIYL cells, TEAD-Gal4/YAP UAS-luciferase luminescence; inhibition, % at 9.12 µM; 640,000 tested, 1.4% active; in the data active means inhibition above about 32%
A number is an active result; – = inactive; ! = not confirmed by another sample. Most compounds without a hit are left out; they make up all but 3.4% or so of the library.

SMILES	MITF primary	FBW7 activator	GPR151 ag	TEAD-YAP inh
COc1cc(Br)cc(/C=N/NC(=O)c2ccncc2)c1O	91.0	–	–	87.3
Cc1cc(C(=O)COC(=O)c2cccc(S(=O)(=O)N(C)C)c2)c(C)n1CC1CCCO1 (stereo not drawn)	–	–	–	–
O=C(NCc1cccnc1)C(=O)NCC1OCCCN1S(=O)(=O)c1cccs1 (stereo not drawn)	–	–	–	–
CC(C)(Oc1ccc(Cl)cc1)C(=O)Nc1ncc([N+](=O)[O-])s1	–	–	–	36
COCc1c(C#N)c(Sc2nnc(N)s2)nc(C)c1[N+](=O)[O-]	55.4	–	–	–
COc1ccccc1C1CN(CCNC(=O)/C=C/c2cnc[nH]2)Cc2ccccc2O1 (stereo not drawn)	–	–	–	–
COCCNC(=O)Cn1cc(C2C(C#N)=C(N)OC3=C2C(=O)CC(C)(C)C3)c2ccccc21 (stereo not drawn)	–	–	–	–
COc1ccc(-c2cc3nccc(C4CCNCC4)n3n2)cc1	–	–	–	32.9
COCc1nnc(NC(=O)COc2cccc(C)c2)s1	–	–	–	–
O=C(Nc1ccc(Cl)cc1)c1cc2ccccc2cc1NS(=O)(=O)c1ccccc1	–	–	–	53
COc1ccccc1-c1csc(NC(=O)/C=C/c2ccccc2)n1	–	–	–	–
COc1ccc(C2Nc3ccc(C(=O)c4ccccc4)cc3NC3=C2C(=O)CCC3)cc1 (stereo not drawn)	–	–	–	39
O=C(NC1CCCCCC1)c1cccc(I)c1	–	–	–	–
CCC(CC)c1nn(CC(=O)c2cc(C)n(CCOC)c2C)c(=N)s1	–	–	–	–
OCCC1CCCCN1c1ccnc2c(-c3ccc4c(c3)OCO4)cnn12 (stereo not drawn)	–	–	–	43
Cc1ccc(C2(O)CC3CCC(C2)N3c2cc(C)nc(N)n2)cc1 (stereo not drawn)	–	–	–	–
COc1cc(NC(=O)c2ccc(-c3c(C)nn(C)c3C)s2)cc(OC)c1OC	–	–	–	51
CCOC(=O)C1=C(O)/C(=C/c2ccccc2OCC(=O)O)SC1=Nc1ccc(OCC)cc1	–	–	–	–
COC(=O)c1ccc2c(=O)n3nc(NCc4ccco4)sc3nc2c1	–	–	–	–
O=C(NCc1ccccc1F)C(=O)NCC1CCCN1S(=O)(=O)c1cccs1 (stereo not drawn)	–	–	–	–
O=C(c1ccncc1)N1CCN(CCc2ccccc2)CC1	–	–	–	–
Cc1cc(S(=O)(=O)Nc2cc(C(=O)NCCc3ccccc3)ccc2N2CC3CC(C2)c2cccc(=O)n2C3)ccc1F (stereo not drawn)	–	–	–	–
COc1ccc(/C=C2\SC(=Nc3ccccc3F)NC2=O)c(OC)c1	–	–	–	–
COc1ccc(C(=O)/C(=C\c2ccc(C)o2)c2nc3ccccc3o2)cc1	–	–	–	38
N#C/C(C(N)=O)=C1\Oc2c(cc(O)cc2-c2ccccc2)S1	–	–	–	37
SMILES	MITF primary	FBW7 activator	GPR151 ag	TEAD-YAP inh
OC1CCN(Cc2ccc3c(c2)OCO3)CC1	–	–	–	–
O=C(N(c1cccc(C(F)(F)F)c1)C1C=CS(=O)(=O)C1)C(Cl)(Cl)Cl (stereo not drawn)	–	–	–	53
COC(=O)c1ccc(/C=N/NC(=O)C2COc3ccccc3O2)cc1 (stereo not drawn)	–	–	–	–
C=CCn1c(N2CCCC2)nc2c1c(=O)n(C)c(=O)n2C	–	–	–	–
c1ccc(CN2CCC(Nc3nc(N4CCOCC4)nc4c3ncn4-c3ccsc3)CC2)cc1	–	–	–	44
OCC1CCCN1c1cc(Nc2ccc3c(c2)OCO3)ncn1 (stereo not drawn)	–	–	–	37
CC1(C)CC(=O)C2=C(C1)OC1=C(C(=O)CC(C)(C)C1)C2c1cccs1	–	–	–	–
COc1ccc(C(=O)Nn2c(C3CC3)nc3ccccc3c2=O)cc1	–	–	–	–
Cc1ccc(CN=C(N)Nc2nc(C)cc(C)n2)cc1	–	–	–	54
Cc1ccc(C(=O)N2CCN(Cc3ccc4c(c3)OCO4)CC2)cc1	–	–	–	–
Oc1cccc2ccc(Nc3ccccc3)nc12	–	–	–	–
COc1cccc(-c2cncc(-c3ccc(N4CCN(C)CC4)nc3)n2)c1	–	–	–	–
COCCOC(=O)c1[nH]c2c(c1C)C(=O)CC(c1cc(OC)ccc1OC)C2 (stereo not drawn)	–	–	–	43.7
CC(C)n1cnc2c(NC3CCN(Cc4ccccc4)CC3)nc(-c3ccc(N4CCN(C)CC4)cc3)nc21	–	–	–	–
CCOc1ccc(/C=C/C(O)=C2/C(=O)NC3(C)CC2c2ccccc2O3)cc1OC (stereo not drawn)	–	–	–	49
COC(=O)c1c(C)oc2ccc(NS(=O)(=O)c3ccc(C)cc3)cc12	–	–	–	56
Cc1ccccc1/C=N/NC(=O)c1ccccc1C	–	–	–	–
CCOC(=O)COc1ccc2c(c1)C(=O)c1cc(OCC(=O)OCC)ccc1-2	–	–	–	–
COc1ccc(/C(C)=N/Nc2nc(-c3cccnc3)nc3ccccc23)cc1OC	–	–	–	33
CC(=O)c1cccc(-c2nc(NCc3nc4ccccc4[nH]3)c3ncn(C(C)C)c3n2)c1	–	–	–	67
CC(C)c1ccccc1C=NCC(=O)O	–	2.2	–	–
COc1ccc(Nc2nc(NCc3ccccc3)c3ccccc3n2)cc1	–	–	–	43.6
NS(=O)(=O)c1cccc2c1c([N+](=O)[O-])cc1[nH]c(=O)c(=O)[nH]c12	69.1!	–	–	–
Cc1ccc(-c2ncn(-c3ccc(Nc4cc(Nc5ccccc5C(N)=O)c(C)cn4)cc3)n2)cn1	–	–	–	38
Cc1nnc2n1CCN(C(=O)/C(F)=C/c1ccccc1)CC2	–	1.9	–	–
SMILES	MITF primary	FBW7 activator	GPR151 ag	TEAD-YAP inh
CC(=O)c1cccc(-c2nc(NC3CCN(Cc4ccccc4)CC3)c3ncn(C(C)C)c3n2)c1	–	–	–	73
Cc1cc(S(=O)(=O)N2CCCC2C(=O)O)c(C)cc1Cl (stereo not drawn)	–	–	–	–
CCOC(=O)c1cnc(SCC(=O)Nc2ccc(Cl)cc2Cl)nc1N	–	–	–	–
CCN(CC)c1ncnc(N)c1[N+](=O)[O-]	–	–	–	63.1
COc1cc(OC)cc(C(=O)N2CCN(c3cc(Cl)ccc3C)CC2)c1	–	–	–	54
c1ccc(-n2cnc3c(Nc4ccc(N5CCOCC5)cc4)nc(Nc4ccc5ncccc5c4)nc32)cc1	–	–	–	–
Cc1cc(C)cc(Oc2nc3c(C)cccn3c(=O)c2/C=C(\C#N)C(=O)N2CCOCC2)c1	–	–	–	37
COc1ccc(C(=O)/C=C/c2cccc(F)c2)cc1	–	–	–	–
COc1ccc(NC(=O)c2coc(=O)c3ccccc23)c(OC)c1	–	–	–	–
Cc1cccc(/C=N/NC(=O)Nc2ccccc2)c1	–	–	–	–
COc1ccc(C2=NN(C(=O)CSc3nnc(CNC(=O)c4ccco4)n3-c3cc(C)ccc3C)C(c3ccc(OC)cc3)C2)cc1 (stereo not drawn)	–	3.6	–	–
COc1ccc(/C=C2\SC(N3CCOCC3)=NC2=O)c(OC)c1	–	–	–	–
CCOC(=O)N1CCc2c(sc(NC(=O)CCc3ccccc3)c2C#N)C1	–	–	–	54
COc1ccc(NCC(=O)n2c(C)c(C)c3ccccc32)cc1	–	–	–	52
Cn1cc([N+](=O)[O-])c(C(=O)NNC(=O)c2nnn(-c3nonc3N)c2-c2ccccc2)n1	–	–	–	–
